From PubChem BioAssay AID652118 (Broad Institute, 2013)
Entries with a potency or affinity are not part of this list. Active and inactive are the calls of the source.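 Rule for the calls: active = compounds lowering cell ATP signal whose fitted half-effect concentration is at most twice the top tested dose; inconclusive = flat curves with 30 to 70% signal loss, or poor fits; inactive = the rest.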

Experiment: loss of viability in hepatoma HepG2 cells – cell-based, ATP luminescence, dry powder, cytotoxicity control, dose response (AID 652118)
Details: CellTiter-Glo ATP luminescence, 48 h; series mostly up to 26 µM

| SMILES | outcome |
| --- | --- |
| C=CCOc1ccc(CN2CCC(CCOc3ccccc3)(C(=O)N3CCCC3)CC2)cc1Cl | inactive |
| CCOC(=O)C1(CCOc2ccccc2)CCN(Cc2ccc(OC)c(Cl)c2)CC1 | inactive |
| C/C1=C\[C@@H](O)C(C)(C)CCCC2(C)OC2C[C@@H]1OC(=O)c1ccc(O)cc1 (stereo partly drawn) | inactive |
| CCOC(=O)C1(CCOc2ccccc2)CCN(C(=O)c2ccc(O)c(Cl)c2)CC1 | inactive |
| CC(C)(C)OC(=O)C1(CCOc2ccccc2)CCN(Cc2ccc(O)c(Cl)c2)CC1 | inactive |
| C=CCOc1ccc(CN2CCC(CCOc3ccccc3)(C(=O)O)CC2)cc1Cl | inactive |
| CCOC(=O)C1(Cc2ccccc2)CCN(Cc2ccc(O)c(Cl)c2)CC1 | inactive |
| O=C(Nc1ccccc1)C1(CCOc2ccccc2)CCN(Cc2ccc(O)c(Cl)c2)CC1 | inactive |
| CCOC(=O)C1(CCOc2ccccc2)CCN(Cc2ccc(O)c(Cl)c2)CC1 | inactive |
| O=C(NC1CCCC1)C1(CCOc2ccccc2)CCN(Cc2ccc(O)c(Cl)c2)CC1 | inactive |
| C=CCOc1ccc(CN2CCC(CCOc3ccccc3)(C(=O)NCC)CC2)cc1Cl | inactive |
| CCOC(=O)C1CCN(C(=O)OC(C)(C)C)CC1 | inactive |
| CCOC(=O)C1(Cc2cccc(OC)c2)CCN(Cc2ccc(O)c(Cl)c2)CC1 | inactive |
| C=CCOc1ccc(CN2CCC(CCOc3ccccc3)(C(=O)OCC)CC2)cc1Cl | inactive |
| CCOC(=O)C1(CCOc2ccccc2)CCN(Cc2cccc(Cl)c2)CC1 | inactive |
| CCOC(=O)c1c(CN2CCN(CCO)CC2)n(-c2ccccc2)c2cc(Br)c(O)cc12 | inactive |
| C=CCOc1ccc(CN2CCC(CCOc3ccccc3)(C(=O)N(C)CC)CC2)cc1Cl | inactive |
| CCOC(=O)C1(CCOC)CCCN(Cc2ccc(Cl)cc2)C1 (stereo not drawn) | inactive |
| CC(C)OC(=O)C1(CCOc2ccccc2)CCN(Cc2ccc(O)c(Cl)c2)CC1 | inactive |
| C=CCOc1ccc(CN2CCC(CCOc3ccccc3)(C(=O)NC3CCCC3)CC2)cc1Cl | inactive |
| CCOC(=O)C1(CCOc2ccccc2)CCN(Cc2ccc(OC)cc2)CC1 | inactive |
| CCN(C)C(=O)C1(CCOc2ccccc2)CCN(Cc2ccc(O)c(Cl)c2)CC1 | inactive |
| CCOC(=O)C1(CCOC)CCN(Cc2ccc(O)c(Cl)c2)CC1 | inactive |
| CCOC(=O)C1(CCOc2ccccc2)CCN(Cc2ccc3[nH]c(=O)oc3c2)CC1 | inactive |
| CCOC(=O)C1(CCOc2ccccc2)CCN(Cc2ccc(O)cc2)CC1 | inactive |
| C/C1=C\C[C@H](OC(=O)c2ccc(O)cc2)/C(C)=C/[C@@H](O)C(C)(C)CCC1 | inactive |
| CCNC(=O)C1(CCOc2ccccc2)CCN(Cc2ccc(O)c(Cl)c2)CC1 | inactive |
| O=C(N1CCCC1)C1(CCOc2ccccc2)CCN(Cc2ccc(O)c(Cl)c2)CC1 | inactive |
